This is an account of results in PubChem BioAssay (NCATS).

A short description of experiment [1]: MultiTox-Fluor Cytotoxicity Assay - LYMP1-003 - Live Cells (AID 962). A digest of the protocol: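 LYMP1-003 human lymphoblastoid cells (2500/well) in complete medium were preincubated 5 hr at 37 C, then exposed to compounds for 16 hr at 37 C. Live-cell protease cleavage of GF-AFC read by fluorescence (Ex/Em 405/510); AC50 from Hill fits.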
A short description of experiment [2]: Cell Viability - LYMP1-003 - Assay at 24 hr (AID 963). In outline: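 Human lymphoblastoid LYMP1-003 cells (2500/well) were rested 5 hr at 37 C, then exposed to compounds in complete medium for 24 hr at 37 C. Cellular ATP was quantified by CellTiter-Glo luminescence, and AC50 values came from Hill fits of concentration-response data.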
A short description of experiment [3]: Cell Viability - LYMP1-003 - Assay at 40 hr (AID 964). Further: nearly all actives have a fitted effect of over 60% in size. In outline:
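Human lymphoblastoid LYMP1-003 cells, 2500/well in complete medium, rested 5 hr at 37 C, then exposed to compounds for 40 hr at 37 C. Viability read as intracellular ATP by CellTiter-Glo luminescence; AC50 from Hill fits of concentration-response data.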

The nature of experiment [4]: Cell Viability - LYMP2-003 (AID 965).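 Further: cells exposed to compounds for 24 h before reading; nearly all actives have a fitted effect of over 50% in size.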 In outline: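 Seed 2500 lymphoblastoid cells/well; incubate 5 hr, 37 C; add compounds; incubate 24 hr, 37 C; add CellTiter-Glo, 30 min RT; read luminescence. AC50 from Hill fit.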
Experiment [5] can be described thus: Cell Viability - LYMP2-005 (AID 967). A digest of the protocol:
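Acute cytotoxicity is scored as a concentration-dependent drop in intracellular ATP in human lymphoblastoid LYMP2-005 cells after 24 h compound treatment. ATP is quantified by luciferase luminescence, and AC50 is derived by Hill-equation modelling.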

A short description of experiment [6]: Cell Viability - LYMP2-009 (AID 968). Further: nearly all actives have a fitted effect of over 55% in size.
Experiment [7] can be described thus: Cell Viability - LYMP2-011 (AID 969). Further: nearly all actives have a fitted effect of over 60% in size. In outline: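 Human lymphoblastoid cells (2500/well) were plated in complete medium, preincubated 5 hr at 37 C, then exposed to compounds for 24 hr at 37 C. Intracellular ATP was read by CellTiter-Glo luminescence, and AC50 came from Hill-equation concentration-response fits.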
A short description of experiment [8]: Cell Viability - LYMP2-013 (AID 970). Further: nearly all actives have a fitted effect of over 55% in size. In outline:
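Human lymphoblastoid cells, 2500/well, were preincubated 5 hr at 37 C, then treated with compounds for 24 hr at 37 C in complete medium. Intracellular ATP was read by CellTiter-Glo luminescence; AC50 from Hill-equation fits of concentration-response data.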

A short description of experiment [9]: Cell Viability - LYMP2-015 (AID 971). Further: nearly all actives have a fitted effect of over 55% in size. A digest of the protocol:
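Human lymphoblastoid cells (2500/well) in complete medium were preincubated 5 hr at 37 C, then compound-treated 24 hr at 37 C. Intracellular ATP was read by CellTiter-Glo luminescence after 30 min at room temperature; AC50 came from Hill-equation concentration-response fits.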

Experiment [10] can be described thus: Cell Viability - LYMP2-017 (AID 972). Further: nearly all actives have a fitted effect of over 55% in size. In outline:
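Human lymphoblastoid cells (2500/well) were seeded in complete medium, held 5 hr at 37 C, then exposed to compounds for 24 hr at 37 C. Intracellular ATP was read by CellTiter-Glo luminescence after 30 min at room temperature, with AC50 values from Hill-equation fits.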

Experiment [11] in a line: Cell Viability - LYMP2-019 (AID 973). Further: nearly all actives have a fitted effect of over 55% in size. A digest of the protocol: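 Human lymphoblastoid cells were seeded at 2500 cells/well, preincubated 5 hr at 37 C, then exposed to compounds for 24 hr at 37 C in complete medium. Intracellular ATP was measured by CellTiter-Glo luminescence; AC50 from Hill fits.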
Experiment [12] is described as follows: Cell Viability - LYMP2-021 (AID 974). In outline:
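Human lymphoblastoid cells (2500/well) were preincubated 5 hr at 37 C, then exposed to compounds for 24 hr at 37 C in complete medium. Intracellular ATP was read by CellTiter-Glo luminescence; AC50 came from Hill-equation fits of concentration-response data.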

The nature of experiment [13]: Cell Viability - LYMP2-023 (AID 975). Further: nearly all actives have a fitted effect of over 55% in size. A digest of the protocol: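 Human lymphoblastoid cells (2500/well) were preincubated 5 hr at 37 C, then exposed to compounds for 24 hr at 37 C in complete medium. Cellular ATP was read by CellTiter-Glo luminescence, and AC50 came from Hill-equation fits.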
The nature of experiment [14]: Cell Viability - LYMP2-025 (AID 976). In outline:
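Human lymphoblastoid LYMP2-025 cells (2500/well) were pre-incubated 5 hr at 37 C, then treated with compounds for 24 hr at 37 C in complete medium. Viability was read as intracellular ATP by CellTiter-Glo luminescence; AC50 from Hill fits.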

Experiment [15] is described as follows: Cell Viability - LYMP2-002 (AID 977).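 Further: compound exposure lasted 24 h at 37 °C.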 In outline:
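Cytotoxicity is scored as concentration-dependent loss of cellular ATP in a human lymphoblastoid line after 24 hr compound treatment at 37 C. AC50 is obtained by modelling concentration-response data with the Hill equation.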

A short description of experiment [16]: Cell Viability - LYMP2-006 (AID 978). Further: nearly all actives have a fitted effect of over 60% in size. In outline:
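Cells are seeded at 2500 per well and rested 5 hr at 37 C. Compounds are added across a concentration series for 24 hr at 37 C, after which ATP is quantified by luciferase luminescence.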

Experiment [17] in a line: Cell Viability - LYMP2-007 (AID 979).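 Further: cells exposed to compound for 24 h before reading; nearly all actives have a fitted effect of over 60% in size.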 A digest of the protocol: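 Human lymphoblastoid cells (2500/well) were plated in complete medium, incubated 5 hr at 37 C, then exposed to compounds for 24 hr at 37 C. Intracellular ATP was read by CellTiter-Glo luminescence after 30 min at room temperature; AC50 from Hill fits.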
The nature of experiment [18]: Cell Viability - LYMP2-008 (AID 980). Further: nearly all actives have a fitted effect of over 60% in size. In outline:
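Human lymphoblastoid cells (2500/well) were plated, held 5 hr at 37 C, then exposed to compounds for 24 hr at 37 C in complete medium. Intracellular ATP was read by CellTiter-Glo luminescence; AC50 from Hill-fitted concentration-response.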

Experiment [19] can be described thus: Cell Viability - LYMP2-010 (AID 981). Further: nearly all actives have a fitted effect of over 55% in size. A digest of the protocol: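 Human lymphoblastoid LYMP2-010 cells (2500/well) were preincubated 5 hr at 37 C, then exposed to compounds for 24 hr at 37 C in complete medium. Intracellular ATP was measured by CellTiter-Glo luminescence after 30 min at room temperature; AC50 from Hill-fitted concentration-response.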
The nature of experiment [20]: Cell Viability - LYMP2-012 (AID 982).

Results filed as inconclusive are left out. Active and inactive are the calls of the source. The call rests on the fitted dose curve; in most records, active means well fitted curve in the direction sought with a large enough effect; inconclusive means small, poorly fitted or top-dose-only effect, or another doubt; inactive means no such curve, though single readings can be large; an effect the other way counts as inactive or inconclusive.
Potency means the concentration at half of the fitted maximal effect.

Consider `CCCCCCCCCCCCCCCCCC(=O)O`, for which the Potency result in [1], in experiment [2], in experiment [3], in experiment [4], in [5] and in experiment [6] was “inactive” throughout. The Potency entry in experiment [7], in [8], in [9], in [10], in [11] and in [12] was “inactive” in each case. Further, the Potency result in experiment [13], in experiment [14], in experiment [15], in [16], in [17] and in [18] was “inactive” in each case. The Potency entry in [19] and in [20] was “inactive” each time.
Turning to `Nc1nc2ccc([N+](=O)[O-])cc2s1`, the Potency entry in experiment [1], in experiment [2], in experiment [3], in [4], in experiment [6] and in experiment [7] was “inactive” each time. The Potency entry in experiment [8], in experiment [9], in [10], in experiment [11], in experiment [12] and in [13] was “inactive” each time. For the same compound, the Potency entry in experiment [14], in experiment [15], in experiment [16], in experiment [17], in [18] and in [20] was “inactive” each time.
With `CN(C)c1ccc(C(=C2C=CC(=[N+](C)C)C=C2)c2ccccc2)cc1`, the Potency in [1] is 2000 nM (active); in experiment [2], 2000 nM (active); in experiment [3], 631 nM (active); in [4] it was 501 nM (active); in experiment [5] it was 501 nM (active); in experiment [6] it was 398 nM (active). The Potency in [7] is 316 nM (active); in experiment [8] it was 501 nM (active); in experiment [9], 316 nM (active); in experiment [10], 501 nM (active); in experiment [11], 501 nM (active); in experiment [12], 398 nM (active). Besides, the Potency was 398 nM (active) in [13]; 501 nM (active) in experiment [14]; 398 nM (active) in [15]; 501 nM (active) in [16]; 251 nM (active) in [17]; 316 nM (active) in experiment [18]. For the same compound, the figures for the Potency in [19] and in [20] were 251 nM (active) and 158 nM (active), respectively.
Consider `NCCO`, for which the Potency result in experiment [1], in experiment [2], in experiment [3], in experiment [4], in [5] and in [6] was “inactive” throughout. Moreover, the Potency entry in experiment [7], in [8], in experiment [9], in [10], in experiment [11] and in [12] was “inactive” each time. Besides, the Potency entry in experiment [13], in experiment [14], in [15], in experiment [16], in experiment [17] and in experiment [18] was “inactive” each time. For the same compound, the Potency entry in [19] and in experiment [20] was “inactive” throughout.
For the compound `O=C1CN(/N=C/c2ccc([N+](=O)[O-])o2)C(=O)N1`, the Potency result in experiment [4], in experiment [5], in [14] and in [20] was “inactive” throughout.
For `S=c1[nH]c2ccccc2s1`, the Potency entry in experiment [1], in experiment [2], in experiment [3], in experiment [4], in experiment [5] and in experiment [6] was “inactive” each time. For the same compound, the Potency result in experiment [7], in experiment [8], in [9], in experiment [10], in experiment [11] and in experiment [12] was “inactive” in each case. Besides, the Potency result in experiment [13], in experiment [14], in experiment [15], in experiment [16], in experiment [17] and in experiment [18] was “inactive” in each case. Moreover, the Potency entry in experiment [19] and in experiment [20] was “inactive” in each case.
Turning to `O=C(O)c1cc(O)c(O)c(O)c1`, the Potency result in [1], in experiment [2], in experiment [5], in [6], in experiment [7] and in experiment [8] was “inactive” each time. Moreover, the Potency result in [9], in experiment [10], in experiment [11], in experiment [12], in experiment [13] and in [15] was “inactive” throughout. Also, the Potency entry in experiment [16], in experiment [17], in experiment [18], in experiment [19] and in experiment [20] was “inactive” each time.
As for `COc1cc(CNC(=O)CCCC/C=C/C(C)C)ccc1O`, the Potency result in [1], in experiment [2], in [4], in experiment [5], in experiment [6] and in [7] was “inactive” in each case. The Potency entry in [8], in [9], in experiment [10], in [11], in experiment [12] and in experiment [13] was “inactive” each time. The Potency result in experiment [14], in [15], in experiment [16], in experiment [17], in experiment [18] and in experiment [19] was “inactive” in each case. In experiment [20], the Potency result was “inactive”.
Turning to `CN1CCC[C@H]1c1cccnc1`, the Potency entry in experiment [1], in [2], in [3], in experiment [4], in [5] and in experiment [6] was “inactive” in each case. For the same compound, the Potency entry in experiment [7], in [8], in experiment [9], in experiment [10], in [11] and in [12] was “inactive” in each case. For the same compound, the Potency entry in experiment [13], in [14], in experiment [15], in experiment [16], in experiment [17] and in experiment [18] was “inactive” throughout. In addition, the Potency result in experiment [19] and in experiment [20] was “inactive” in each case.
As to `O=C(O)/C=C\C(=O)O`, the Potency result in experiment [1], in experiment [2], in experiment [3], in experiment [4], in experiment [5] and in experiment [6] was “inactive” each time. The Potency result in [7], in experiment [8], in experiment [9], in experiment [10], in [11] and in experiment [12] was “inactive” each time. For the same compound, the Potency result in experiment [13], in experiment [14], in experiment [15], in experiment [16], in experiment [17] and in experiment [18] was “inactive” throughout. The Potency result in experiment [19] and in [20] was “inactive” in each case.
`CN(C)c1ccc(N=NS(=O)(=O)O)cc1`: the Potency result in experiment [1], in experiment [2], in [3], in experiment [4], in experiment [5] and in experiment [6] was “inactive” each time. Moreover, the Potency result in experiment [7], in [8], in [9], in experiment [10], in experiment [11] and in experiment [12] was “inactive” in each case. Further, the Potency result in experiment [13], in [14], in experiment [15], in experiment [16], in experiment [17] and in experiment [18] was “inactive” each time. Further, the Potency result in experiment [19] and in experiment [20] was “inactive” in each case.
As for `C#C[C@]1(O)CC[C@H]2[C@@H]3CCc4cc(O)ccc4[C@H]3CC[C@@]21C`, the Potency result in experiment [1], in experiment [2], in experiment [4], in experiment [6], in [7] and in [8] was “inactive” each time. For the same compound, the Potency result in experiment [9], in experiment [10], in experiment [11], in experiment [12], in experiment [13] and in experiment [14] was “inactive” each time. Further, the Potency result in experiment [15], in experiment [16], in [17], in experiment [18], in experiment [19] and in experiment [20] was “inactive” each time.
